From article PMC4552634, “A New Set of Chemical Starting Points with Plasmodium falciparum Transmission-Blocking Potential for Antimalarial Drug Discovery” (PLoS ONE, 2015)
Read-outs that look alike come from different tables or passages of the source. Screen size: about 13,000 compounds; about 3,200 (25%) showed an effect of 50% or more. Some of the results follow.

Test system: P. falciparum stage V gametocytes
Set-up: BacTiter-Glo ATP luminescence viability of purified stage V gametocytes in 384-well plates, per cent inhibition versus DMSO
Details: 48 h, 5 µM, inhibitor

| SMILES | % Inhibition | % Inhibition (% Inhibition) |
| --- | --- | --- |
| O=C(NC1CCCc2ccccc21)[C@@H]1CCCN1C(=O)c1ccc(O)c(-c2ccc(Cl)c(Cl)c2)c1 (stereo partly drawn) [TCMDC-140867] | 31.83% | – |
| CCn1c(SCc2ccccc2)nc2c1c(=O)[nH]c(=O)n2C [TCMDC-125734] | -6.834% | – |
| N#Cc1cccc(C(=O)Nc2cccc(-c3cccc(CN4CCNCC4)c3)c2)c1 [TCMDC-132660] | 26.75% | – |
| O=C(NC1CCCCN(Cc2ccc3c(c2)OCCO3)C1)c1cc(-c2ccccc2F)cs1 (stereo not drawn) [TCMDC-134517] | -15.69% | – |
| Cc1cc(Nc2ccc(OCc3ccccc3Cl)cc2)c2cc(Cl)ccc2n1 [TCMDC-123799] | -30.43% | – |
| Cc1ccc(C)c(NC(=O)Nc2ccc(Nc3nc(C)cc(N4CCOCC4)n3)cc2)c1 [TCMDC-124751] | 3.565% | – |
| CC(C)(C)c1ccc(-c2csc(NC(=O)CC(c3ccccc3)c3ccccc3)n2)cc1 [TCMDC-124604] | -3.611% | – |
| Cc1ccc(-c2[nH]n3c(=O)c4c(nc3c2C)CCCC4)cc1 [TCMDC-124479] | 75.27% | – |
| COc1cc(Cc2cnc(N)nc2N)ccc1OCc1ccc(-c2ccccc2C#N)cc1 [TCMDC-138638] | -1.728% | – |
| C[C@H]1CN(Cc2cccc(-c3cc(CNC(=O)c4cccc(C(=O)c5ccc(Cl)c(Cl)c5)c4)ccc3F)c2)CCN1 [TCMDC-136245] | 103.5% | – |
| COc1ccc(NC(=O)/C=C/c2ccccc2Cl)cc1OCCN1CCC(N(C)C)CC1 [TCMDC-140755] | 36.26% | – |
| CCc1ccc(CNCC(CCNc2cc(=O)c3ccccc3[nH]2)NCc2cc(Br)cc(Br)c2)o1 (stereo not drawn) [TCMDC-140346] | 67.8% | – |
| Cc1ccc(/C=C/C(=O)NC2CCC(CN3CCC(c4c[nH]c5ccccc45)CC3)CC2)cc1C (stereo not drawn) [TCMDC-139769] | – | 39.49% |
| CNC(=O)c1ccccc1Nc1nc(Nc2cccnc2)ncc1C [TCMDC-134211] | 33.23% | – |
| COc1ccc(Cc2c(C)nc3nc(N)nc(N)c3c2C)cc1 [TCMDC-137660] | 3.866% | – |
| CC(C)CNCc1cccc(-c2cccc(CN(CCCN3CCN(C)CC3)C(=O)Nc3ccccc3)c2)c1 [TCMDC-140593] | 80.6% | – |
| Cc1cc(N[C@@H](Cc2ccccc2)C(=O)NCCc2ccccc2)nc(NCCOc2ccccc2)n1 [TCMDC-134879] | 65.02% | – |
| COc1cc2nc(N3CCN(c4cc(C)ccc4C)CC3)nc(N)c2cc1OC [TCMDC-125298] | -12.09% | – |
| CS(=O)(=O)CCNCc1ccc(-c2ccc3c(Nc4ccc(Oc5ccccn5)cc4)ccnc3c2)o1 [TCMDC-138444] | 5.347% | – |
| COc1cc2nc(N3CCN(C(=O)c4ccc(N(C(=O)OC(C)(C)C)C(=O)OC(C)(C)C)cc4)CC3)nc(N)c2cc1OC [TCMDC-131899] | 9.334% | – |
| COc1ccc2nc3cc(Cl)ccc3c(Nc3ccc(C(=O)O)cc3)c2c1.Cl [TCMDC-138029] | 43.24% | – |
| O=C(NCc1ccccc1)NC1CCN(c2ccnc3cc(Cl)ccc23)C1 (stereo not drawn) [TCMDC-133402] | -15.46% | – |
| Oc1ccc(CN2CCN(CCOC(c3ccccc3)c3ccccc3)CC2)cc1Cl [TCMDC-135690] | -0.9629% | – |

| SMILES | % Inhibition | % Inhibition (% Inhibition) |
| --- | --- | --- |
| NCCCNc1ccnc2cc(Cl)ccc12 [TCMDC-123921] | 17.37% | – |
| COc1cccc2cc(C(=O)N[C@@H](CC(C)C)C(=O)N[C@H](/C=N/N(C)C(=O)OC(C)(C)C)CC(=O)OC(C)(C)C)oc12 [TCMDC-136092] | 4.382% | – |
| Cc1cccc2nc(-c3ccc(-c4cccc(NC(=O)Nc5ccc(Cl)cc5)c4)s3)[nH]c12 [TCMDC-133175] | 74.56% | – |
| CN(CCCc1c[nH]c2ccccc12)CC1CCN(C(=O)/C=C/c2ccc(Cl)c(Cl)c2)CC1 [TCMDC-140117] | 55.67% | – |
| CC(C)(C)N1CCC(N(Cc2ccc(-c3ccc(C(F)(F)F)cc3)cc2)C(=O)Cn2c(CCc3cccc(F)c3F)cc(=O)c3cccnc32)CC1 [TCMDC-136011] | 120.6% | – |
| COc1ccc2nccc([C@@H](O)CN3CCC(NC(=O)c4[nH]c5ccccc5c4-c4ccccc4)CC3)c2c1 [TCMDC-141034] | -42.03% | – |
| CC(C)(C)c1ccc(CNC(=O)c2ccc(-c3nc4ccc(Cl)cc4[nH]3)cc2)cc1 [TCMDC-140442] | 5.243% | – |
| COc1c(CN2CCOCC2)cccc1-c1cc2c(-c3ccc(C(=O)O)c(C(C)C)c3)ccnc2[nH]1 [TCMDC-135049] | -0.2517% | – |
| CCCCCCCN1CC[C@@H](CCC(O)c2ccnc3ccc(OC)cc23)[C@@H](CC)C1 (stereo partly drawn) [TCMDC-138954] | 9.095% | – |
| CCc1cn2c3c(cc(C(=O)N[C@@H](Cc4ccccc4)[C@H](O)CNC(C)C)cc13)N(C)S(=O)(=O)C2 [TCMDC-135401] | -18.09% | – |
| O=C(NCc1ccc(Cl)cc1)c1ccc(C(=O)NCC2CCCN2CC2CCCCC2)cc1 (stereo not drawn) [TCMDC-136754] | -3.385% | – |
| C=CCc1cc(OC)ccc1OCCCOc1c(C)nc(N)nc1N [TCMDC-131358] | 1.5% | – |
| COc1cc(OC)c(NC(=O)Nc2ccnc3ccccc23)cc1Cl [TCMDC-139463] | 15% | – |
| Cc1cccc2[nH]c(-c3ccc(-c4ccc(CNCC(C)C)cc4)cc3)nc12 [TCMDC-132803] | 16.22% | – |
| O=C(NCCCCN1CCN(c2ccc3c(c2)CCC3)CC1)c1ccc(NC(=O)c2ccc(Cl)cc2)cc1 [TCMDC-138512] | -2.19% | – |
| FC(F)(F)c1ccc2c(NCCNc3ccnc4cc(C(F)(F)F)ccc34)ccnc2c1 [TCMDC-137881] | -4.365% | – |
| C/C=C1\CN2CC[C@H]1C[C@H]2[C@H](O)c1ccnc2ccc(OC)cc12 [TCMDC-138074] | – | 4.282% |
| Cc1cccc2[nH]c(-c3ccc(-c4ccc(NC(=O)Nc5ccsc5)cc4)cc3)nc12 [TCMDC-133215] | -35.23% | – |
| CCCN1CCN(CCCNc2c3ccccc3nc3ccccc23)CC1 [TCMDC-137478] | 97.73% | – |
| COc1ccc(-c2cccc(NC(=O)c3cccc(Cl)c3)c2)cc1CN(C)CCN(C)C [TCMDC-132616] | 105.4% | – |
| O=S1(=O)C=C(c2ccccc2)CC1 [TCMDC-125863] | -1.513% | – |
| COc1ccc(CCn2c(=N)c(C(=O)NC3CCCC3)cc3c(=O)n4ccccc4nc32)cc1 [TCMDC-124552] | 4.624% | – |
| Cc1ncsc1CCN1C(=O)CC2(C1=O)C(=O)N(Cc1ccccc1)c1ccc(Cl)cc12 (stereo not drawn) [TCMDC-136701] | 2.069% | – |

| SMILES | % Inhibition | % Inhibition (% Inhibition) |
| --- | --- | --- |
| CC1(C)C2C=C(CN3CCC(NC(=O)Nc4ccc(Cl)c(Cl)c4)CC3)C1CC2 (stereo not drawn) [TCMDC-135871] | 38.53% | – |
| CCOc1ccc(-c2nonc2NC(=O)c2ccc(F)cc2)cc1OCC [TCMDC-125209] | 63.55% | – |
| O=C(/C=C/c1cccc(F)c1)NC1CCC(CN2CCC(c3c[nH]c4ccccc34)CC2)CC1 (stereo not drawn) [TCMDC-139713] | – | 90.71% |
| CC1(C)CN(CCC2CCC(NC(=O)/C=C/c3ccc(F)cc3F)CC2)Cc2ccc(C#N)cc21 (stereo not drawn) [TCMDC-139504] | 4.044% | – |
| CC(C)NCc1ccc(-c2cccc(NC(=O)c3ccc(F)cc3)c2)cc1 [TCMDC-132635] | 20.54% | – |
| O=C(NC1CCN(Cc2ccccc2)CC1)c1ccc(-c2nc3cc(Cl)c(F)cc3[nH]2)cc1 [TCMDC-140093] | -50.28% | – |
| COc1ccc(-c2cnc3ccc(NCc4ccc(F)cc4)nn23)cc1OC [TCMDC-136675] | 53.19% | – |
| CCc1ccc(NC(=O)N(CCCn2ccnc2)Cc2csc(-c3ccc(CNCc4ccccc4)cc3)n2)cc1 [TCMDC-141797] | 5.722% | – |
| CC(C)c1cc2c(ccc3nc(N)nc(N)c32)o1 [TCMDC-131930] | 25.15% | – |
| CC(=O)c1ccc(NC(=O)CSc2nc(-c3ccccc3Cl)ns2)cc1 [TCMDC-124545] | -8.871% | – |
| O=C(Cc1c[nH]cn1)Nc1cccc(-c2ccc(-c3nc4cc(C(F)(F)F)ccc4[nH]3)s2)c1 [TCMDC-136945] | 84.53% | – |
| CCN(CCNc1nc(NCCc2cnc[nH]2)nc(N(CCC#N)Cc2ccccc2)n1)c1cccc(C)c1 [TCMDC-139258] | -10.46% | – |
| N#CC1(CCCNCCc2ccc(O)cc2)CCCc2c(O)cccc21 (stereo not drawn) [TCMDC-137732] | -11.73% | – |
| CC1CN(S(=O)(=O)c2ccc(NC(=O)c3cc(-c4ccccc4O)n[nH]3)cc2)CC(C)O1 (stereo not drawn) [TCMDC-125195] | 7.357% | – |
| O=C(/C=C/c1cccc(F)c1)NC1CCC(CN2CCC(c3c[nH]c4ccccc34)CC2)CC1 (stereo not drawn) [TCMDC-139698] | – | 74.99% |
| Cc1ccc(C(=O)Nc2cccc([N+](=O)[O-])c2)cc1S(=O)(=O)N1CC(C)CC(C)C1 (stereo not drawn) [TCMDC-123731] | 8.733% | – |
| O=C(CCCCCNC(=O)c1ccc(O)c(-c2ccc(Cl)c(Cl)c2)c1)NC1CCCCCC1 [TCMDC-140842] | -20.8% | – |
| CC(=O)OCCN1C(=O)c2ccc3c4c(ccc(c24)C1=O)C(=O)N(CCOC(C)=O)C3=O [TCMDC-123488] | 10.44% | – |
| Cc1cc(OCCCN2CCC(NS(=O)(=O)c3cccc(Br)c3)C2)c2ccccc2n1 (stereo not drawn) [TCMDC-136283] | -24.53% | – |
| CCc1cc2c(Sc3nc4ccccc4[nH]3)ncnc2s1 [TCMDC-124553] | 60.6% | – |
| Cc1[nH]c(C)c(-c2ccc(Oc3ccc(Cl)cc3)cc2)c(=O)c1Cl [TCMDC-137418] | 32.25% | – |
| Cc1ccc(-n2ncc(C(=O)Nc3cc(Cl)cc(Cl)c3)c2C2CCNCC2)cc1C [TCMDC-124409] | 57.45% | – |
| O=C(Nc1ccc(Cl)cc1)c1cccc(S(=O)(=O)NC2CCN(CC3CCCCC3)C2)c1 (stereo not drawn) [TCMDC-132483] | -5.409% | – |
